Test results taken from PubChem BioAssay (NCATS).
Inconclusive results are not listed. Activity calls are given as the source filed them. Calls come from the whole dose curve; as a rule, active = well fitted cell-killing curve with a large enough effect; inconclusive = small, poorly fitted or top-dose-only effect, or effect the other way; inactive = no such curve, though single readings can be large or run the other way.

assay: Viability qHTS for spleen associated tyrosine kinase inhibitor (SYKi) naive MV4-11 cells (AID 1963823); conditions: MV4-11 AML viability, CellTiter-Glo luminescence, 72 h; series mostly up to 45 µM; viability (% of control): at the top concentration; note: nearly all actives have a fitted effect of over 40% in size
In short: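 Read-out: CellTiter-Glo luminescence. Exposure: 72 hr, 37 C, 5% CO2, 95% humidity. Cells: MV4-11 without SYK inhibitor history, 500/well, qHTS format.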

Row | Structure (SMILES) | viability (% of control)
1 | C=C/C=C/[C@@H]1OC[C@H](/C=C/C=C/C)[C@H]1O | 82.4% [at 91.9 µM] (inactive)
2 | COC(=O)C1C(c2ccc(O)cc2)C(C(=O)O)C1c1ccc(O)cc1 (stereo not drawn) | 65.8% (inactive)
3 | CC(C)=CCC/C(C)=C/CO[C@@H]1O[C@H](CO)[C@@H](O)[C@H](O)[C@H]1O | 85.2% (inactive)
